MITF TRPM1 inh: inhibitors of MITF-driven TRPM1 promoter in melanoma cells. AID 488899. inhibition, % at 12.5 µM. actives 0.83% (n = 330,000). SK-MEL-5 TRPM1 promoter luciferase, 24 h;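 active = mean inhibition across replicates of 60% or more, whatever share of single replicates reaches that level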
Peg3 prom inh: Peg3 promoter activity inhibition; HeLa PEG-Prom luciferase reporter, luminescence, overnight; inhibition, % at 20 µM; actives 1.7% (n = 360,000); AID 588405;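 active = inhibition of at least 50% at 20 µM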
CF NFkB inh: inhibitors of cystic fibrosis induced NF-kB; KKLEB NF-kB-GFP reporter, PAF-induced, GFP fluorescence overnight; inhibition, % at 5 µM; actives 0.86% (n = 360,000);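 active = at least 50% inhibition at 5 µM, scaled per plate between neutral and stimulator controls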;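 also: PAF is a Pseudomonas aeruginosa culture filtrate used as stimulus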
KKLEB cytotox: CF airway cell cytotoxicity counter-screen | activity change (cytotoxicity), % at 5 µM | actives 0.36% (n = 360,000) | AID 602141 | KKLEB CF airway cells viability, ATPlite luminescence, overnight; active compounds read low; cells stimulated with P. aeruginosa culture filtrate;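 active = corrected activity change at or below -50% at 5 µM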
Shn3 inh set2: reduces Shn3 3'UTR luciferase signal in osteoblasts; actives 0.52% (n = 360,000); inhibition, % at 12.5 µM; Clone20 osteoblast Shn3 3'UTR firefly luciferase, 24 h;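 active = mean inhibition of at least 75% with every replicate also reaching 75%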
HIF-2a block: inhibitors of HIF-2a; 786-0 RCC cells HIF-2a reporter, luciferase luminescence, overnight; inhibition, % at 18.8 µM; actives 0.72% (n = 360,000); AID 624352;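 active = inhibition of the luminescence signal of 40% or more relative to plate controls, in a single-dose primary screen at 18.75 µM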
Numbers stand for hits; i = inactive; ? = inconclusive; nt = not tested or not shown. Hits are enriched below; roughly 2.7% of the tested compounds scored in any of these assays.

SMILES | MITF TRPM1 inh | Peg3 prom inh | CF NFkB inh | KKLEB cytotox | Shn3 inh set2 | HIF-2a block
Cc1cc(C(=O)Nc2cc(C)n(Cc3ccc(Cl)cc3)n2)no1 | i | i | i | i | i | i
COc1ccc(C(C[N+](=O)[O-])c2c(-c3ccccc3)cc3ccccn23)cc1OC (stereo unspecified) | i | i | i | i | i | i
CSc1ccc(Cn2c(C)c(C(=O)NCc3ccc4c(c3)OCCO4)sc2=O)cc1 | nt | i | i | i | i | i
FC(F)(F)c1cc(CO[C@@H]2CCCN[C@@H]2c2ccccc2)cc(C(F)(F)F)c1 | i | 72 | i | i | i | i
CCOc1cccc2cc(C(=O)N3CC(C)OC(C)C3)c(=O)oc12 (stereo unspecified) | i | 53 | i | i | i | i
O=C1NC[C@H](CCCCN2C[C@H](Cc3ccc(O)cc3)N(CC3CCCCC3)C(=O)C2=O)N(Cc2ccccc2)C1=O | nt | nt | nt | nt | nt | i
COC(=O)c1cn(NC(=O)C2CCC(C)CC2)c(=O)c2ccccc12 (stereo unspecified) | i | i | i | i | i | i
Fc1cccc(Cc2c(-c3ccco3)nc3c(Cl)cc(C(F)(F)F)cn23)c1 | nt | i | i | i | i | i
O=C(NCc1ccco1)c1ccc2sc([C@@H]3O[C@H](CO)[C@H](O)[C@H](O)[C@H]3O)nc2c1 | nt | i | i | i | i | i
COc1ccc2nc(C)cc(SCC(=O)N/N=C/c3ccc(O)cc3O)c2c1 | i | i | i | i | 87 | i
Cc1ccccc1[C@@]1(C)ON(c2ccccc2C(F)(F)F)C1=O | i | 79 | i | i | i | i
CCC(=O)NC(c1ccc(Cl)cc1Cl)c1ccc2cccnc2c1O (stereo unspecified) | i | i | i | i | ? | i
COc1cccc(N2CCN(C(=O)CCCCCNc3nc(=S)[nH]c4ccccc34)CC2)c1 | i | 62.8 | i | i | i | i
CCN(CC)CCNc1ccc(CO)c2oc3ccccc3c(=O)c12 | nt | i | i | i | i | 40
NC(CCc1ccccc1)c1csc(Nc2nncc3ccccc23)n1 (stereo unspecified) | nt | 90 | i | i | i | i
O=C1c2ccc3c4c(ccc(c24)C(=O)N1c1cccc(O)c1)CC3 | i | i | i | i | i | i
CCn1c(O)c(/C=N/N=C/c2ccccc2)c2ccc(C3=NNC(=O)CC3)cc21 | i | 50 | i | i | i | i
CC(C)C[C@H]1CN(CCCC[C@@H]2CNC(=O)C(=O)N2CC2CCCCC2)C(=O)C(=O)N1CCc1ccccc1 | nt | nt | nt | nt | nt | i
Oc1ccc(N=Nc2ccc3c(c2)OCCO3)c(O)c1 | i | i | i | i | i | i
CC(C)CNc1cc(N2CCCC2)ccc1[N+](=O)[O-] | i | 54.5 | i | i | i | i
O=C(NCC1CCN(Cc2ccccc2)CC1)[C@H]1O[C@@H](n2ccc(=O)[nH]c2=O)[C@H](O)[C@@H]1O | nt | nt | nt | nt | nt | i
CC1CCCCN1S(=O)(=O)c1ccc(S(=O)(=O)N2CCN(c3ccccc3)CC2)cc1 (stereo unspecified) | i | 59 | i | i | i | i
COc1ccc(S(=O)(=O)N(C)C[C@@H]2Oc3cc(Br)ccc3S(=O)(=O)N([C@H](C)CO)C[C@@H]2C)cc1 | nt | 54 | i | i | i | i
O=c1c2ccccc2oc2ccc(C#CC3(O)CCCCC3)cc12 | i | i | i | -57 | i | i
CCCCCCCCCCCCCCCC[n+]1cccc2ccccc21 | 103 | 104 | 66 | -68 | 92 | 94
SMILES | MITF TRPM1 inh | Peg3 prom inh | CF NFkB inh | KKLEB cytotox | Shn3 inh set2 | HIF-2a block
O=C(c1ccoc1)N1CCN(c2cc(-c3cccc(F)c3)nc3cc(-c4cccc(Cl)c4)nn23)CC1 | nt | i | i | i | 91 | i
O=[N+]([O-])c1cc(-c2nnc(Nc3ccc(O)cc3)c3ccccc23)ccc1N1CCOCC1 | i | 52 | i | i | i | i
CCCC(=O)O[C@]1(C(=O)COC(C)=O)CC[C@H]2[C@@H]3C[C@H](F)C4=CC(=O)C=C[C@]4(C)[C@@]3(F)[C@@H](O)C[C@@]21C | i | i | 63 | i | i | i
O=C(Nc1cccc(C(F)(F)F)c1)Nc1nnc([C@@H]2C[C@H](O)[C@@H](CO)O2)s1 | nt | i | i | i | i | i
O=C(NNC(=S)Nc1cccc(C(F)(F)F)c1)c1ccccc1Cl | i | i | i | i | i | i
C#CCOCCOCCOCCNc1nc(N2CCN(C(=O)CCCCCCCCCCNC(=O)[C@H](CCCCN)n3cc(C)nn3)CC2)nc(N2CCN(C(=O)CCCCCCCCCCNC(=O)[C@@H]([C@H](C)O)n3cc(C)nn3)CC2)n1 | i | 50 | i | i | i | i
COc1cccc2oc3ccc(C#CC4(N)CCCCC4)cc3c(=O)c12 | i | 60 | i | i | i | i
CN(C)CCNc1nc2sc3c(c2c(=O)n1CCc1ccccc1)CCCCC3 | 90 | 108 | i | i | i | i
O=C1C(Cl)=C(NCc2ccco2)C(=O)c2ccccc21 | 94 | i | 74 | i | i | i
CCC(C(=O)NC1CCCC1)n1c(C2CCCC2)nc2ccccc21 (stereo unspecified) | nt | nt | nt | nt | nt | i
Cc1ccc(-c2csc(C(O)c3ccccc3)n2)cc1C (stereo unspecified) | nt | i | i | i | i | i
CC1Sc2ccc(S(=O)(=O)N3CCC(C(=O)Nc4cccc(Cl)c4)CC3)cc2NC1=O (stereo unspecified) | i | i | i | i | 90 | i
COc1ccc(NC(=O)CCC(=O)N/N=C/c2ccc([N+](=O)[O-])s2)cc1 | 72 | i | i | i | i | i
CC1(C(=O)N2CCCCC2)CCN1C(=O)c1ccccc1CCc1ccccc1 (stereo unspecified) | nt | i | i | i | i | i
O=C1NC(Cc2ccccc2)c2nc3cc(F)ccc3c(=O)n2-c2cc3ccccc3cc21 (stereo unspecified) | nt | i | i | i | i | i
CCOc1ccccc1Nc1cc(C)nc2ccccc12 | nt | i | i | i | 92.0 | i
C[C@]12C=CC(=O)C=C1CC[C@@H]1C2C(O)C[C@@]2(C)C1CC[C@]2(O)C(=O)COC(=O)CCC(=O)NC(CC(=O)O)C(=O)O (stereo partly specified) | i | i | 77 | i | i | i
O=C(NC(c1ccc(Cl)cc1)c1cc(Cl)c2cccnc2c1O)c1cccnc1 (stereo unspecified) | i | 66 | i | i | i | i
O=C(O)Cc1ccc(C(=O)c2ccccc2)s1 | i | i | i | i | nt | i
CSc1ccc(NC(=O)NCCCN2CCC(Cc3ccccc3)CC2)cc1 | i | 66 | i | i | i | i
CCOC(=O)[C@]12Cc3c(cc(OC)c(OC)c3OC)[C@H]1N(Cc1ccccc1)C(=O)c1cc(OC)ccc12 | nt | nt | nt | nt | nt | i
O=C(/C(=C/O)N=Nc1ccccc1)c1ccncc1 | i | i | i | i | i | i
O=C(C[C@H]1CC[C@@H](NS(=O)(=O)c2ccccc2)[C@@H](CO)O1)NCc1ccc(Cl)c(Cl)c1 | nt | nt | nt | nt | nt | i
O=C(CSc1nnc(-c2ccncc2)o1)Nc1cc(F)ccc1F | i | i | i | i | i | i
CCN1CCN(C(c2cccnc2)c2c(NC(=O)c3ccco3)sc(C)c2C)CC1 (stereo unspecified) | i | 55 | i | i | i | i
